Most compounds without a hit are left out; they make up all but 19% or so of the library.
Giardia killer = Giardia lamblia killing | Giardia lamblia trophozoite viability | activity change, % at 7.66 µM, hits read low | 340,000 compounds, 0.15% hits | AID 540267; in the data active means activity change below about -80%; inconclusive means between about -30% and that limit;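 further: parasites exposed to compound for two days anaerobically before the ATP read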
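Anaerobic 48 hrs incubation at 37 deg C of 100 trophozoites/well with test compounds; ATPLite 1-Step luminescence, 15-30 min RT, reports cellular ATP as viability.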
TDP1 block = blocks human tyrosyl-DNA phosphodiesterase 1; Q9NUW8; recombinant TDP1, AlphaScreen DNA substrate cleavage; Potency, µM (doses to about 130 µM), inactives show at the top dose activity change, negative = inhibition, most hits filed as inhibitors; 350,000 compounds, 0.28% hits; AID 485290; further: potency means the concentration at half of the fitted maximal effect; nearly all actives have a fitted effect of over 40% in size
Target sequence (Q9NUW8 whole entry, looked up): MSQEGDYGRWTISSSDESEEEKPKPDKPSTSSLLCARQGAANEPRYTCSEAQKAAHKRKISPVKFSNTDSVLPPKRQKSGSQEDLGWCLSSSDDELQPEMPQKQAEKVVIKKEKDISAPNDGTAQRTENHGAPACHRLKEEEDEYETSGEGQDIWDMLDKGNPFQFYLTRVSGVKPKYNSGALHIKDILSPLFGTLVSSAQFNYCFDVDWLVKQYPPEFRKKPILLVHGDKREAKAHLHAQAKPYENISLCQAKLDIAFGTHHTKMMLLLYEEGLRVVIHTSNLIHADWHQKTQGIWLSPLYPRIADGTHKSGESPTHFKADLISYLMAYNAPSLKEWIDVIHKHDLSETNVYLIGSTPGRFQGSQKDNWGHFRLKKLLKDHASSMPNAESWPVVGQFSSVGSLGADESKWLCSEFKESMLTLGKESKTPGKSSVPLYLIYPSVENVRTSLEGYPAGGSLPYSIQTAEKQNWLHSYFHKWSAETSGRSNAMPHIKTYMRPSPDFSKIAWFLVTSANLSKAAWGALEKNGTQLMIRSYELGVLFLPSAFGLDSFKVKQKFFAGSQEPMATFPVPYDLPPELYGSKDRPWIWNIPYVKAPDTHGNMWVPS
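Recombinant E. coli-expressed Tdp1 (1 nM) preincubated with compound 15 min at RT, then 5'-biotin/3'-phosphotyrosine-FITC DNA substrate (15 nM) added for 5 min. AlphaScreen beads (10 ug/ml) added, 10 min RT; tyrosine-FITC cleavage read as signal loss.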
IL1B secr inh = inflammasome signaling inhibition, IL-1 beta readout | activity change, % at 57.5 µM | AID 743279 | THP-1 LPS/ATP IL-1B secretion, AlphaLISA, 16 h; stronger effect = lower value | 360,000 compounds, 4.7% hits; in the data active means activity change below about -50%; inconclusive means mostly about -30% to -49%
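Secreted IL-1B measured by AlphaLISA bead assay after 16 h compound exposure of THP-1 cells; compounds (final up to 57.5 uM) added 1 h before LPS (250 ng/mL) and ATP (1.25 mM) stimulation; lower signal means less secretion.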
DT40 TDP1 CPT = DT40-hTDP1 cell growth loss with CPT; Potency, µM (series often up to 46.2 µM), for inactives: at the highest dose activity change, negative = growth inhibition, hits mostly inhibitors; 420,000 compounds, 12% hits; chicken DT40 Tdp1-/-;hTDP1 cells + 20 nM CPT, ATP luminescence, 48 h; further: potency means the concentration at half of the fitted maximal effect; nearly all actives have a fitted effect of over 55% in size
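Chicken DT40 Tdp1-/- cells stably complemented with human TDP1 were seeded at 400 cells/well in medium containing 20 nM camptothecin, exposed to pin-transferred compounds, and grown at 37 °C for at least 48 hr. Viability was read as ATP luminescence.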
ELG1 DNA repair = inhibitors of ELG1-dependent DNA repair in HEK293T cells; HEK293T ELG1-luciferase reporter, luminescence, 16 h; DNA damage induced by 5-fluorouridine; Potency, µM (highest dose often 46.1 µM), without a hit: at the top dose activity change, negative = inhibition, most hits filed as inhibitors; 330,000 compounds, 2.3% hits; AID 504467; further: potency means the concentration at half of the fitted maximal effect; nearly all actives have a fitted effect of over 55% in size
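HEK293T cells expressing luciferase-tagged ELG1 (2,000/well) received 5-Fluorouridine plus compound or DMSO for 16 hr at 37 °C. Luciferase was read by ONE-Glo luminescence after 30 min at room temperature.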
TDP1 cell noCPT = qHTS for Inhibitors of human tyrosyl-DNA phosphodiesterase 1 (TDP1): qHTS in cells in absence of CPT; DT40 Tdp1-/- hTDP1 cells, no CPT, ATP luminescence, 48 h; Potency, µM (doses to about 46.2 µM), without a hit: at the top dose activity change, negative = growth inhibition, hits mostly inhibitors; 420,000 compounds, 15% hits; further: potency means the concentration at half of the fitted maximal effect; nearly all actives have a fitted effect of over 55% in size
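Growth of hTDP1-complemented DT40 Tdp1-knockout cells is measured by ATP luminescence after at least 48 hr compound exposure at 37 °C, with DMSO substituting for the 20 nM CPT used in the parallel screen.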
Starred values were filed as active, the others as inactive; ? = inconclusive; . = no result given; [ ] = dose if it differs, or a comment. Unless noted, the call rests on the fitted dose curve; in most records, active means well fitted curve in the direction sought with a large enough effect; inconclusive means small, poorly fitted or top-dose-only effect, or another doubt; inactive means no such curve, though single readings can be large; an effect the other way counts as inactive or inconclusive. On the % scale 0 is the no-effect control and ±100 the full control effect.

SMILES	Giardia killer	TDP1 block	IL1B secr inh	DT40 TDP1 CPT	ELG1 DNA repair	TDP1 cell noCPT
CC[n+]1c(/C=C/c2cc([N+](=O)[O-])ccc2O)ccc2ccccc21	-13.6	.	-15.4	?	-15.5%	23.1µM*
Cc1nc2ccccc2c(=O)n1/N=C/C=C/c1ccccc1	1.2	7.0%	0.9	?	1.2%	?
C=CCNC(=O)/C(C#N)=C/c1c(C)nn(-c2ccc(Cl)cc2)c1Cl	5.1	5.5%	-56.8*	?	-2.9%	23.1µM*
COc1ccc(C2(CNC(=O)c3cc([N+](=O)[O-])cc([N+](=O)[O-])c3)CCCC2)cc1OC	-5.4	7.7%	23.1	20.6µM*	?	16.4µM*
NC(=S)NNC(=S)Nc1ccccc1	-21.5	5.1%	-17.6	?	-6.0%	?
O=C1CCC/C(=N/Nc2ccc(Cl)cc2)C1	-3.6	10.7%	3.1	16.4µM*	-9.4%	7.31µM*
CCOC(=O)c1ccc(-c2ccc(/C=C(\C#N)c3nc4ccc(C)cc4[nH]3)o2)cc1	.	-1.3%[12.3 µM]	.	23.1µM*	.	2.59µM*
CCCSc1ncc(Cl)c(C(=O)Nc2ccc(OC)cc2OC)n1	.	1.2%	.	?	.	-17.7%
Cc1ccc(Cl)cc1N1CCN(CCNC(=O)Nc2ccccc2Cl)CC1	.	0.0%	.	16.4µM*	.	11.6µM*
Cc1cc(C)c(S(=O)(=O)Nc2ccc(N(C)C)cc2)c(C)c1-n1cnnn1	34.4	.	-16.3	29.1µM*	20.2%	16.4µM*
CN(C)C(=O)CSc1nc(-c2ccccc2)c(-c2ccccc2)o1	-3.1	0.0%	3.5	-27.5%	-8.8%	?
CCOC(=O)C1=CCN(S(=O)(=O)c2ccccc2F)C1c1cccc(C)c1 (stereo not given)	.	.	25.3	?	.	?
CCn1c(SCC(=O)NC2=NCCS2)nnc1C(C)NC(=O)c1ccc(Cl)cc1 (stereo not given)	-5.9	.	-16.8	-8.7%	14.6%	-1.6%
S=C(NNC(=S)Nc1ccccc1)Nc1ccccc1	21.2	.	?	3.66µM*	?	3.26µM*
Cc1ccc(-c2nc(C(=O)NCCCN(C)C)cc3c2[nH]c2ccccc23)cc1	-7.2	.	-17.1	?	14.7%	23.1µM*
CC(C)Oc1ccc(F)cc1-c1cc(C(=O)NCc2cc(C(F)(F)F)cc(C(F)(F)F)c2)[nH]n1	.	.	?	18.4µM*	.	20.6µM*
CCCSc1nnc(Cn2c(=O)sc3ccccc32)n1-c1ccccc1	28.3	6.1%	15.2	?	?	18.4µM*
COc1cccc(/C=N/NC(=O)CNC(=O)COc2cccc(C)c2)c1O	17.6	0.0%	229.2	7.31µM*	?	18.4µM*
C=CCC(C)(O)CCc1ccccc1 (stereo not given)	.	8.1%	.	.	.	.
Cn1c(N)c(C(=O)CCl)c(=O)n(C)c1=O	-23.1	5.6%	?	7.31µM*	7.1%	?
CCN(CC)C(=O)c1c(-c2ccccc2)c(-c2ccccc2)nn(CC)c1=O	.	7.0%	.	?	.	?
O=C(N/N=C/c1c[nH]c2ccccc12)c1ccncc1	-3.8	3.4%	35.1	31.4%	19.3%	-12.0%
Cc1ccc(C)c(N2CCN(C(=O)COc3cc(=O)n(C)c4ccccc34)CC2)c1	10.0	6.0%	-26.4	14.6µM*	?	?
O=C(CCCCCNC(=O)c1ccccc1)N/N=C/c1ccc(O)cc1O	1.6	10.5%	89.6	-19.4%	8.2%	-29.7%
O=C(N/N=C/c1cn(-c2ccccc2)nc1-c1cc2ccccc2o1)c1ccncc1	0.3	2.6%	?	25.9µM*	?	18.4µM*
SMILES	Giardia killer	TDP1 block	IL1B secr inh	DT40 TDP1 CPT	ELG1 DNA repair	TDP1 cell noCPT
CN(C)CCNC(=O)CCCN1C(=O)c2cccnc2Oc2ccc(Cl)cc21	.	5.0%	.	0.6%	.	-15.2%
Cc1cc(=O)oc2cc(NC(=O)c3ccccc3Cl)ccc12	0.8	.	26.9	11.7%	?	?
CC(Nc1nc(-c2ccc(F)cc2)cs1)c1nc2cc(Cl)c(N3CCCCC3)cc2n1CCOCCO (stereo not given)	15.8	.	-75.3*	16.4µM*	.	20.6µM*
Cn1c(=O)cc(SCC(=O)N2CCN(C3CCCCC3)CC2)c2ccccc21	-19.5	.	-60.3*	?	.	?
CSc1ccccc1C(=O)OCC(=O)Nc1c(C)n(C)n(-c2ccccc2)c1=O	.	.	-11.7	4.1%	.	-8.8%
COCc1nc2ccccc2n1Cc1cccc(C)c1	-9.3	5.1%	18.8	?	15.3%	?
COCCNc1nc(Nc2ccccc2Cl)c2sccc2n1	.	.	-10.9	?	.	23.1µM*
O=C(CSc1ccccc1)Nc1nnc(COc2ccc(Cl)cc2)s1	-11.2	5.4%	-26.0	8.2µM*	-0.5%	25.9µM*
CCOc1ccc(NC(=O)C(C)NC(=O)c2ccccc2Cl)cc1S(=O)(=O)N1CCCC1 (stereo not given)	10.2	-4.9%	5.7	-16.2%	21.6%	15.1%
COc1ccccc1C(=O)Nc1cc(-c2cccc(Br)c2)nn1-c1ccccc1	.	-2.7%	.	14.6µM*	.	7.31µM*
COc1ccc(C2(C(=O)NCc3ccco3)CCCC2)cc1OC	2.3	-4.1%	17.2	?	-1.7%	?
CCC1Oc2ccc(C)cc2N(CC(=O)NCc2ccccc2OC)C1=O (stereo not given)	-0.9	5.9%	0.0	-8.3%	1.3%	-22.8%
CCN(CC)C(=O)c1sc2c(c1C)c(=O)n(-c1ccccc1)c(=O)n2Cc1c(C)cc(C)cc1C	.	3.4%	.	?	.	?
CC(=Nc1ccccc1)C1=C(O)C(Cc2cccc(F)c2)NC1=O (stereo not given)	.	.	70.8	0.0058µM*	.	0.103µM*
CO[C@H]1[C@H](NC(=O)c2ccsc2)c2ccccc2C12CCN(Cc1cnn(C)c1C)CC2	.	.	.	13.2%[9.04 µM]	.	-13.2%
O=C(NCCc1csc(-c2ccc(F)cc2)n1)c1ccc(Br)o1	.	5.3%	.	23.1µM*	.	?

Source: PubChem BioAssay (National Center for Advancing Translational Sciences (NCATS))
